These results are taken from PubChem BioAssay (NCATS).

Experiment [1] concerns the target Cytochrome P450 1A2 (Homo sapiens) (UniProt P05177). Kind of experiment: p450-cyp1a2 (AID 410). Note: potency is the fitted concentration of half-maximal effect. In a few lines: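 Human CYP1A2 (20nM) demethylated Luciferin-ME at its Km (100uM) in 100mM KPO4. After 10 min compound preincubation, NADPH regeneration ran the reaction 60 min at room temperature. Luciferin was read by luminescence, normalized to 57 uM furafylline.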

Experiment [2] has as its target Glucocorticoid receptor (Homo sapiens) (UniProt P04150). Kind of experiment: GR-EFC Redistribution (AID 451). Note: potency is the fitted concentration of half-maximal effect. The conditions noted are these: CHO-K1 GR-EFC translocation, beta-gal luminescence, 2 h. The method in brief: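 Translocation of GR-ED fusion to nuclear EA restores b-gal, read by luminescence after 1 h room-temperature detection. Engineered CHO-K1 biosensor cells, 1,000/well, exposed 2 h at 37 C to titrations up to 46 uM final.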

The target in experiment [3] is Mitogen-activated protein kinase 10 (Mus musculus) (UniProt Q61831). Description: JNK3 AlphaScreen Assay (AID 530; active = well fitted curve in either direction with a large enough effect, not every such curve was filed as active;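 note: kinase came from lysate of stimulated human HepG2 cells; signal reports phosphorylation of biotinylated GST-cJun 1-79 at Ser73 with 10 µM ATP; series mostly up to about 57 µM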). The method in brief:
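Room-temperature AlphaScreen kinase assay; pre-activated HepG2 lysate as JNK3 source, biotin-GST-cJun(1-79) substrate, 10 uM ATP, compound 15 min preincubation.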

Experiment [4] has as its target Cytochrome P450 2C9 (Homo sapiens) (UniProt P11712). Kind of experiment: qHTS Assay for Inhibitors and Substrates of Cytochrome P450 2C9 (AID 883; active = well fitted inhibition curve with a large enough effect; note: nearly all actives have a fitted effect of over 60% in size). In a few lines: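 Luminescent read-out of deoxyluciferin hydroxylation, normalized to 57uM sulphaphenazole (AC100). Reaction: 10nM enzyme, 100uM Luciferin-H (equal to KM), 25mM KPO4, 10 min compound preincubation, then 60 min with NADPH regeneration, both at 37C.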
For orientation: qHTS replaces the single test concentration by a dilution series.

The target of experiment [5] is Cytochrome P450 2D6 (Homo sapiens) (UniProt P10635). Kind of experiment: qHTS Assay for Inhibitors and Substrates of Cytochrome P450 2D6 (AID 891; active = well fitted inhibition curve with a large enough effect; note: nearly all actives have a fitted effect of over 60% in size; note: potency is the fitted concentration of half-maximal effect). In a few lines: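 Human CYP2D6 (5 nM) with 30 uM Luciferin-ME EGE (at Km) in 100 mM KPO4, compound preincubated 10 min, then NADPH regeneration system for 60 min at room temperature. Luciferin read by luminescence; normalized to 1.43 uM quinidine.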
Cytochrome P450 2D6 (Homo sapiens), sequence (P10635 whole entry, looked up): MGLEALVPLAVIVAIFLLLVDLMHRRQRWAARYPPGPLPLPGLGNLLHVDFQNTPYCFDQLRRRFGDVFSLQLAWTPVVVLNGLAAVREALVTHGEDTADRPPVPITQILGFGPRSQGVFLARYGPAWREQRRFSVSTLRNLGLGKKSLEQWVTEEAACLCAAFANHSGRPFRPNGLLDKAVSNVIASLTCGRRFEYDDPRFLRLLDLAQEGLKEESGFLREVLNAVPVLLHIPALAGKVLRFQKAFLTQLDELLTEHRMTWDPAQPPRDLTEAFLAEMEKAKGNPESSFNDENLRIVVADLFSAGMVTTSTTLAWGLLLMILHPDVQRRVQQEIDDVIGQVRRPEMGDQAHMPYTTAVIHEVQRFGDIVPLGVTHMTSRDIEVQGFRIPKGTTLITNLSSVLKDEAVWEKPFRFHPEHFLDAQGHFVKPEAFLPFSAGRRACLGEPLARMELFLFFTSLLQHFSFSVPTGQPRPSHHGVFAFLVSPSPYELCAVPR

Experiment [6] deals with Cytochrome P450 2C19 (Homo sapiens) (UniProt P33261). Description: qHTS Assay for Inhibitors and Substrates of Cytochrome P450 2C19 (AID 899; active = well fitted inhibition curve with a large enough effect; note: nearly all actives have a fitted effect of over 60% in size; note: potency is the fitted concentration of half-maximal effect). In a few lines:
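Luminescence readout of luciferin formed from 10uM Luciferin-H EGE (KM level) by 5 nM CYP2C19 in 50mM KPO4. 60 min NADPH-driven reaction at 37C after 10 min compound preincubation; data scaled to 57uM ketoconazole inhibition.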

Experiment [7] deals with 3',5'-cyclic-AMP phosphodiesterase 4B (Homo sapiens) (UniProt Q07343). Kind of experiment: qHTS Assay for Inhibitors of PDE-IV (AID 607; active = well fitted activation curve with a large enough effect in the main read-out, with a control signal flat, not every such curve was filed as active). In a few lines: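 The readout is membrane depolarisation from a cAMP-sensing CNG channel, detected with a potential dye at ex 535/em 590. Cells were HEK293-derived (endogenous PDE-IV) at 1000 cells/well, titrated up to 22.9 uM final.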
3',5'-cyclic-AMP phosphodiesterase 4B (Homo sapiens), sequence (Q07343 whole entry, looked up): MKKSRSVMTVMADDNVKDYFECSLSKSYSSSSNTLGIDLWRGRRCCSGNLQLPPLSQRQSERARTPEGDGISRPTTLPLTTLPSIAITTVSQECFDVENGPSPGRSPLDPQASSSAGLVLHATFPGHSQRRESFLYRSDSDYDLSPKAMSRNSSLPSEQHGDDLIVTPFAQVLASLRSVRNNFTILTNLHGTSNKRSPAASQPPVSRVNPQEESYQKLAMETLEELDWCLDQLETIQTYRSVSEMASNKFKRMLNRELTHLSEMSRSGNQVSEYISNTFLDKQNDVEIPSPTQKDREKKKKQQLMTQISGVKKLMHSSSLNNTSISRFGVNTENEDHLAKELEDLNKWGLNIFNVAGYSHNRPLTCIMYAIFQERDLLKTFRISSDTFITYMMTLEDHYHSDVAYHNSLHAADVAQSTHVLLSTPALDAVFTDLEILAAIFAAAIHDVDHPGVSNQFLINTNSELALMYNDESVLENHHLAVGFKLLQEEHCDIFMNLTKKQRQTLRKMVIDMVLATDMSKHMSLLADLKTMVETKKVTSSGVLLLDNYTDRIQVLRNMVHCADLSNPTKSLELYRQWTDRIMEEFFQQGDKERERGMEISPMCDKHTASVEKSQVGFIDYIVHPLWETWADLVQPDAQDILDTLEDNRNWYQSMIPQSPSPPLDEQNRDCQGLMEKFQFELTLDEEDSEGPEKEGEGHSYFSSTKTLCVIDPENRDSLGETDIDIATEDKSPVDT

Unmarked numbers belong to inactive results. Results filed as inconclusive are left out. Activity calls are given as the source filed them. Unless noted, calls come from the whole dose curve.

Cytochrome P450 2C9 (Homo sapiens), sequence (P11712 whole entry, looked up): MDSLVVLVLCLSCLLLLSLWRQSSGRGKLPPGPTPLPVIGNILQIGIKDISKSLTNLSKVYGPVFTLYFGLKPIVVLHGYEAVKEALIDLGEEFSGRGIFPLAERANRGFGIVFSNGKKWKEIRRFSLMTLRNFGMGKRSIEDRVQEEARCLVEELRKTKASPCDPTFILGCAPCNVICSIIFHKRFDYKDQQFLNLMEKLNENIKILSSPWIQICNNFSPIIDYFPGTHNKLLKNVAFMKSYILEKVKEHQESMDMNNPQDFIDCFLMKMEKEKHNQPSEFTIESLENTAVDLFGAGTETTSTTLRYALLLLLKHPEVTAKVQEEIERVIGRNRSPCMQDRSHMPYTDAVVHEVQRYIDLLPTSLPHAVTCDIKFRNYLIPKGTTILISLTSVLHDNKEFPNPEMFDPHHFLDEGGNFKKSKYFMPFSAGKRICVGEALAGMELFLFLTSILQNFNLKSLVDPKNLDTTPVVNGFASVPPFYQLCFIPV
Cytochrome P450 1A2 (Homo sapiens), sequence (P05177 whole entry, looked up): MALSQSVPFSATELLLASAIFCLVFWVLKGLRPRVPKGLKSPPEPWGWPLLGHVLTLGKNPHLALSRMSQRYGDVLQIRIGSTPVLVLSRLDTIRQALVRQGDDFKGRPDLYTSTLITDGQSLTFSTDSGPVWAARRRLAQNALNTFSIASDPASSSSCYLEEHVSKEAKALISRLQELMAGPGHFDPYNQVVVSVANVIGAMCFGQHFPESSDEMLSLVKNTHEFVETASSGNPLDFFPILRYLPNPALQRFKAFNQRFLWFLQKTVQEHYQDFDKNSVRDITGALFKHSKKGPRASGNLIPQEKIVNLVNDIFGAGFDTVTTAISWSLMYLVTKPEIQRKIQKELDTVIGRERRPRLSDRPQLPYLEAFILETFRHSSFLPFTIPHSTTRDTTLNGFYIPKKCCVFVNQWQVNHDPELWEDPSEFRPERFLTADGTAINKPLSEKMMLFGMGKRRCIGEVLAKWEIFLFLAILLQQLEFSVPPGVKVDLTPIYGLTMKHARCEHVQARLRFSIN
Glucocorticoid receptor (Homo sapiens), sequence (P04150 whole entry, looked up, the tested form may be a part): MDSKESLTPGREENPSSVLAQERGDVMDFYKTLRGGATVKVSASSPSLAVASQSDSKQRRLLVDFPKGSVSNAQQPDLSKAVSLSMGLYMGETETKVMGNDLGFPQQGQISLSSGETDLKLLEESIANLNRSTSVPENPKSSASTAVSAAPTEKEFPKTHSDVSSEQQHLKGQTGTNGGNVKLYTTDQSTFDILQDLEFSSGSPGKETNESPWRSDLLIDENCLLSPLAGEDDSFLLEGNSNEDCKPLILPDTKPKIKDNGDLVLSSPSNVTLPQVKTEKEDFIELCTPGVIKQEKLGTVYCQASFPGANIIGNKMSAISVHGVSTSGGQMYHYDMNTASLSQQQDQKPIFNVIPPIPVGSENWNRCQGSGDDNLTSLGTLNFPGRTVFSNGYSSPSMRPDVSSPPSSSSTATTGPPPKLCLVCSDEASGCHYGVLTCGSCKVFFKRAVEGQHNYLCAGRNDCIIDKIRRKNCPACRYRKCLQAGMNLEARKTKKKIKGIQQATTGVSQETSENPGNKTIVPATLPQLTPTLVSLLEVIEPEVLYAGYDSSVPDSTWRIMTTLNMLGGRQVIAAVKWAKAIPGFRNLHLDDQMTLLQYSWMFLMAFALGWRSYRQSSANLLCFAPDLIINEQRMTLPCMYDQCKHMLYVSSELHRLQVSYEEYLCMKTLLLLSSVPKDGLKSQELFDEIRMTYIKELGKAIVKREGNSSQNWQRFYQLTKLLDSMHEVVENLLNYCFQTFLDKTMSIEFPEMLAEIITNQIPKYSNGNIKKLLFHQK
Cytochrome P450 2C19 (Homo sapiens), sequence (P33261 whole entry, looked up): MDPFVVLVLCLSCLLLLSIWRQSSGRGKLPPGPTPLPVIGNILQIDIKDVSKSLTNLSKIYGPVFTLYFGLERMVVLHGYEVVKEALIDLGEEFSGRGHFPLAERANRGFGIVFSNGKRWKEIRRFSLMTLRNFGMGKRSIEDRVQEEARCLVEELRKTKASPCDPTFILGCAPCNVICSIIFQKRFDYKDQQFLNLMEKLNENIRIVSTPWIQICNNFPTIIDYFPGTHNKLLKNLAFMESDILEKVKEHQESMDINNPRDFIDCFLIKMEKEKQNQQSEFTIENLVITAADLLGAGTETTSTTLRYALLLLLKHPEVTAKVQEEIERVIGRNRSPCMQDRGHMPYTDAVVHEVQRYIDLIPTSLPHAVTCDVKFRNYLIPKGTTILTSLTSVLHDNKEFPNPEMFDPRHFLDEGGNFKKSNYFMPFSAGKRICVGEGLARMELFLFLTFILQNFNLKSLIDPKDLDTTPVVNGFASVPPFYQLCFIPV

On to `NCCC[C@@H](CC(=O)N[C@@H]1CCNC[C@H]1C(=O)N[C@H](CC(=O)N[C@@H](CCC(=O)O)CC(=O)O)Cc1c[nH]c2ccccc12)NC(=O)C[C@H](Cc1c[nH]c2ccccc12)NC(=O)[C@@H]1CCCC[C@H]1N`, for which the Potency result in experiment [1], in experiment [3], in experiment [4], in experiment [5] and in experiment [6] was “inactive” each time. For the same compound, the Potency in experiment [2] was more than 46 µM.
As for `CC(C)[C@@H](CC(=O)N[C@@H]1CCCC[C@H]1C(=O)N[C@H](CC(=O)N[C@@H](CCC(=O)O)CC(=O)O)Cc1ccccc1)NC(=O)C[C@H](CO)NC(=O)[C@@H]1CNCC[C@H]1N`, the Potency entry in experiment [1], in experiment [7], in experiment [5] and in experiment [6] was “inactive” throughout. In experiment [2], the Potency is more than 46 µM.
As for `CC(C)C[C@@H](CC(=O)N[C@H](CC(=O)N[C@@H]1CCCC[C@H]1C(=O)N[C@H](CC(=O)N[C@@H](CCC(=O)O)CC(=O)O)CC(C)C)C(C)C)NC(=O)[C@@H]1CCCC[C@H]1N`, the Potency result in experiment [1], in experiment [3], in experiment [7], in experiment [5] and in experiment [6] was “inactive” throughout. Also, in experiment [2], the Potency was more than 46 µM.
For the compound `CC(C)[C@@H](CC(=O)N[C@@H]1CCCC[C@H]1C(=O)N[C@H](CC(=O)N[C@@H](CCC(=O)O)CC(=O)O)Cc1c[nH]c2ccccc12)NC(=O)C[C@H](CO)NC(=O)[C@@H]1CNCC[C@H]1N`, the Potency result in experiment [1], in experiment [7], in experiment [5] and in experiment [6] was “inactive” throughout. In addition, the Potency in experiment [2] was more than 46 µM.
In the case of `CC(C)C[C@@H](CC(=O)N[C@@H](CCCN)CC(=O)N[C@@H]1CCCC[C@H]1C(=O)N[C@H](CC(=O)N[C@@H](CCC(=O)O)CC(=O)O)Cc1c[nH]c2ccccc12)NC(=O)[C@@H]1CCCC[C@H]1N`, the Potency result in experiment [1], in experiment [7], in experiment [5] and in experiment [6] was “inactive” throughout. For the same compound, the Potency in experiment [2] is more than 46 µM.
For the compound `COc1cc(/C=C\C(=O)N2CCCCC2=O)cc(OC)c1OC`, the Potency was 0.1 µM (active) in experiment [1] and more than 46 µM in experiment [2]. Also, the Potency result in experiment [4], in experiment [5] and in experiment [6] was “inactive” throughout.
`CC(C)C[C@@H](CC(=O)N[C@H](CC(=O)N[C@@H]1CCNC[C@H]1C(=O)N[C@H](CC(=O)N[C@@H](CCC(=O)O)CC(=O)O)CC(C)C)C(C)C)NC(=O)[C@@H]1CNCC[C@H]1N`: the Potency result in experiment [1], in experiment [3], in experiment [7], in experiment [5] and in experiment [6] was “inactive” each time. Further, in experiment [2], the Potency is more than 46 µM.
Turning to `CC(C)C[C@@H](CC(=O)N[C@@H](CCC(=O)O)CC(=O)O)NC(=O)[C@@H]1CCCC[C@H]1NC(=O)C[C@@H](NC(=O)C[C@H](Cc1c[nH]c2ccccc12)NC(=O)[C@@H]1CCCC[C@H]1N)C(C)C`, the Potency entry in experiment [1], in experiment [7], in experiment [4] and in experiment [5] was “inactive” each time. Besides, in experiment [2], the Potency is more than 46 µM.
`CCc1c2c(nc3cccc(SC)c13)COC2`: the Potency in experiment [1] was 2.51 µM (active). Moreover, the Potency entry in experiment [3] was “inactive”.
Regarding `NCCC[C@@H](CC(=O)N[C@@H]1CCCC[C@H]1C(=O)N[C@H](CC(=O)N[C@@H](CCC(=O)O)CC(=O)O)Cc1c[nH]c2ccccc12)NC(=O)C[C@H](Cc1c[nH]c2ccccc12)NC(=O)[C@@H]1CCCC[C@H]1N`, the Potency result in experiment [1], in experiment [7], in experiment [4], in experiment [5] and in experiment [6] was “inactive” in each case. For the same compound, the Potency in experiment [2] is more than 46 µM.
Take `NCCC[C@@H](CC(=O)N[C@@H]1CCNC[C@H]1C(=O)N[C@H](CC(=O)N[C@@H](CCC(=O)O)CC(=O)O)Cc1c[nH]c2ccccc12)NC(=O)C[C@H](Cc1c[nH]c2ccccc12)NC(=O)[C@@H]1CNCC[C@H]1N`: the Potency entry in experiment [1], in experiment [7] and in experiment [6] was “inactive” each time. In experiment [2], the Potency was more than 46 µM.
On to `NCCC[C@@H](CC(=O)N[C@@H]1CCCC[C@H]1C(=O)N[C@H](CC(=O)N[C@@H](CCC(=O)O)CC(=O)O)Cc1c[nH]c2ccccc12)NC(=O)C[C@H](CO)NC(=O)[C@@H]1CNCC[C@H]1N`, for which the Potency result in experiment [1] and in experiment [7] was “inactive” throughout. For the same compound, the Potency in experiment [2] is more than 46 µM.
For `CCCC[C@@H]1C[C@H]1C(NC(=O)c1ccc(-c2ccccc2)cc1)c1ccc(-c2ccccc2)cc1` (stereo not given in full), the Potency result in experiment [1] and in experiment [3] was “inactive” in each case.
Regarding `CC(C)[C@@H](CC(=O)N[C@@H]1CCNC[C@H]1C(=O)N[C@H](CC(=O)N[C@@H](CCC(=O)O)CC(=O)O)Cc1c[nH]c2ccccc12)NC(=O)C[C@H](Cc1c[nH]c2ccccc12)NC(=O)[C@@H]1CNCC[C@H]1N`, the Potency result in experiment [1], in experiment [7], in experiment [4], in experiment [5] and in experiment [6] was “inactive” in each case. Moreover, in experiment [2], the Potency was more than 46 µM.
Consider `Clc1ccc(CO[C@@H](Cn2ccnc2)c2ccc(Cl)cc2Cl)cc1`, for which the Potency in experiment [1] was 0.1 µM (active); in experiment [2], more than 20.6 µM; in experiment [5] it was 0.199 µM (active); in experiment [6], 0.0631 µM (active).
For the compound `CC(C)[C@@H](CC(=O)N[C@@H]1CCNC[C@H]1C(=O)N[C@H](CC(=O)N[C@@H](CCC(=O)O)CC(=O)O)Cc1c[nH]c2ccccc12)NC(=O)C[C@H](CO)NC(=O)[C@@H]1CNCC[C@H]1N`, the Potency entry in experiment [1], in experiment [7], in experiment [5] and in experiment [6] was “inactive” throughout. The Potency in experiment [2] was more than 46 µM.
